# PubChem BioAssay (EPA / NIEHS)
# Where “and” joins values, the source holds several entries; their conditions need not be identical. Equal entries are not always repeated. Results filed as inconclusive are left out. Calls of active or inactive are those of the source. The calls were made as follows, unless noted: active = hit-call score of the fitted dose curve at least 0.9, where 1 is the maximum; inactive = score below 0.9.
# Experiments:
# [1] = CCTE_Simmons_MITO_max_resp_rate: CCTE's HepG2 Seahorse XF Respirometric Screening Assay at Maximal Respiratory State [uncoupled], Simmons Lab (AID 2284002); conditions: actives raise or lower the signal
# Method in brief: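 HepG2, Seahorse XF96, maximal OCR post-FCCP. Cpd 125 nM–100 uM final (7 conc), n=3 biological. Kinetic reads every 6 min (3 min mix/3 min measure) over 72 min; fit bidirectional vs DMSO.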
# [2] = test system: DIO1 (gene 1733); test: CCTE_GLTED_hDIO1: CCTE's human Deiodinase 1 (DIO1) Inhibition Assay, Great Lakes Toxicology and Ecology Division (GLTED) Lab (AID 2283987; active = hit-call score of the fitted dose curve at least 0.9, where 1 is the maximum;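 also: isolated human DIO1 enzyme in a cell-free setup rather than cells; enzyme activity read as free iodide liberated from substrate via Sandell-Kolthoff colorimetry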)
# Method in brief: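 Steps: human DIO1 enzyme plus test chemical, 3 h incubation; free iodide then quantified in a second Sandell-Kolthoff step by absorbance. DMSO served as negative control and baseline.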
# [3] = CCTE_Harrill_HTTr_Viability_DMEM_6hr: (Pilot) CCTE's 6-hour Cell Viability Assessment for the High-Throughput Transcriptomics (HTTr) Platform, in MCF-7 cells cultured in DMEM + 10% fetal bovine serum, Harrill Lab (AID 2283973)
# Method in brief: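 Propidium iodide uptake imaged by high-content analysis after six hours of chemical treatment in an eight-concentration series. Cells: MCF-7 grown in DMEM with 10% fetal bovine serum; DMSO as baseline.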
# [4] = CCTE_Harrill_HTTr_Viability_DMEM_12hr: (Pilot) CCTE's 12-hour Cell Viability Assessment for the High-Throughput Transcriptomics (HTTr) Platform, in MCF-7 cells cultured in DMEM + 10% fetal bovine serum, Harrill Lab (AID 2283974)
# Method in brief: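 Propidium iodide dye exclusion imaged by high-content microscopy after 12 h chemical exposure (eight concentrations) of MCF-7 cells grown in DMEM plus 10% FBS; values fitted in both directions relative to DMSO.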
# [5] = CCTE_Harrill_HTTr_Viability_DMEM_24hr: (Pilot) CCTE's 24-hour Cell Viability Assessment for the High-Throughput Transcriptomics (HTTr) Platform, in MCF-7 cells cultured in DMEM + 10% fetal bovine serum, Harrill Lab (AID 2283975)
# Method in brief: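 Pilot study: propidium iodide dye exclusion, imaged by high content microscopy, after 24 h compound exposure (eight concentrations) in MCF-7 cultured in DMEM + 10% fetal bovine serum; DMSO served as negative control and baseline.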
# [6] = CCTE_Harrill_HTTr_Viability_PRF_DMEM_6hr: (Pilot) CCTE's 6-hour Cell Viability Assessment for the High-Throughput Transcriptomics (HTTr) Platform, in MCF-7 cells cultured phenol red-free DMEM + 10% charcoal-stripped fetal bovine serum, Harrill Lab (AID 2283976)
# Method in brief: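 Membrane integrity by high-content imaging of propidium iodide uptake, six hours after dosing with eight concentrations. Cells: MCF-7 grown in phenol red-free DMEM plus 10% charcoal-stripped serum; DMSO serves as baseline for bidirectional fits.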
# [7] = CCTE_Harrill_HTTr_Viability_PRF_DMEM_12hr: (Pilot) CCTE's 12-hour Cell Viability Assessment for the High-Throughput Transcriptomics (HTTr) Platform, in MCF-7 cells cultured in phenol red-free DMEM + 10% charcoal-stripped fetal bovine serum, Harrill Lab (AID 2283977)
# Method in brief: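 Membrane integrity was scored via propidium iodide dye exclusion imaging, fitted in both directions relative to DMSO. Compounds ran as eight-point dilutions for 12 hours on MCF-7 grown in phenol red-free DMEM plus 10% charcoal-stripped serum.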
# [8] = CCTE_Harrill_HTTr_Viability_PRF_DMEM_24hr: (Pilot) CCTE's 24-hour Cell Viability Assessment for the High-Throughput Transcriptomics (HTTr) Platform, in MCF-7 cells cultured in phenol red-free DMEM + 10% charcoal-stripped fetal bovine serum, Harrill Lab (AID 2283980)
# Method in brief: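 Propidium iodide exclusion imaged at 24 h after dosing scores viability; cells were MCF-7 grown in phenol red-free DMEM plus 10% charcoal-stripped serum, tested in eight concentrations, fitted in both directions against DMSO.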
# [9] = CCTE_Harrill_HTTr_Apoptosis_DMEM_6hr: (Pilot) CCTE's 6-hour Apoptosis Assessment for the High-Throughput Transcriptomics (HTTr) Platform, in MCF-7 cells cultured in DMEM + 10% fetal bovine serum, Harrill Lab (AID 2283981)
# Method in brief: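 MCF-7 cells grown in DMEM + 10% FBS were exposed for 6 hours to an eight-point dilution series. CellEvent Caspase 3/7 Green signal was imaged; activity fitted bidirectionally against DMSO.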
# [10] = CCTE_Harrill_HTTr_Apoptosis_DMEM_12hr: (Pilot) CCTE's 12-hour Apoptosis Assessment for the High-Throughput Transcriptomics (HTTr) Platform, in MCF-7 cells cultured in DMEM + 10% fetal bovine serum, Harrill Lab (AID 2283982)
# Method in brief: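 Caspase-3/7 activity was measured by high-content imaging (CellEvent Caspase 3/7 Green) after a 12-hour exposure of MCF-7 cells grown in DMEM with 10% FBS. Eight-point concentration series, fitted bidirectionally against vehicle.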
# [11] = CCTE_Harrill_HTTr_Apoptosis_DMEM_24hr: (Pilot) CCTE's 24-hour Apoptosis Assessment for the High-Throughput Transcriptomics (HTTr) Platform, in MCF-7 cells cultured in DMEM + 10% fetal bovine serum, Harrill Lab (AID 2283983)
# Method in brief: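 Caspase-3/7 activity read by high-content imaging (CellEvent Green reagent) 24 h after dosing. MCF-7 cells grown in DMEM with 10% FBS received an eight-point concentration series; fits were bidirectional versus DMSO.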
# [12] = CCTE_Harrill_HTTr_Apoptosis_PRF_DMEM_6hr: (Pilot) CCTE's 6-hour Apoptosis Assessment for the High-Throughput Transcriptomics (HTTr) Platform, in MCF-7 cells cultured phenol red-free DMEM + 10% charcoal-stripped fetal bovine serum, Harrill Lab (AID 2283984)
# Method in brief: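 Caspase-3/7 activity (CellEvent Green) read by high-content imaging 6 h after dosing, eight concentrations. Cells: MCF-7, phenol red-free DMEM with 10% charcoal-stripped serum. Curves fit both directions against DMSO.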
# [13] = CCTE_Harrill_HTTr_Apoptosis_PRF_DMEM_12hr: (Pilot) CCTE's 12-hour Apoptosis Assessment for the High-Throughput Transcriptomics (HTTr) Platform, in MCF-7 cells cultured in phenol red-free DMEM + 10% charcoal-stripped fetal bovine serum, Harrill Lab (AID 2283985)
# Method in brief: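 Caspase-3/7 activity by CellEvent Green high content imaging after 12 h compound exposure (eight concentrations) in MCF-7 grown in phenol red-free DMEM plus 10% charcoal-stripped serum; DMSO as baseline.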
# [14] = CCTE_Harrill_HTTr_Apoptosis_PRF_DMEM_24hr: (Pilot) CCTE's 24-hour Apoptosis Assessment for the High-Throughput Transcriptomics (HTTr) Platform, in MCF-7 cells cultured in phenol red-free DMEM + 10% charcoal-stripped fetal bovine serum, Harrill Lab (AID 2283986)
# Method in brief: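 Eight concentrations tested for 24 h on MCF-7 grown in charcoal-stripped serum, phenol red-free DMEM. High content imaging of CellEvent Caspase 3/7 Green signal gives apoptosis read-out, fitted both ways relative to DMSO.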
# [15] = molecular target: Nucleoli Translocation, AR (gene 367) (UniProt P10275); test: UPITT_HCI_U2OS_AR_TIF2_Nucleoli_Antagonist: University of Pittsburgh U2OS Androgen Receptor-Transcriptional Intermediary Factor 2 (AR-TIF2) Antagonism High Content Imaging Assay for Nucleoli Translocation (AID 2283997; active = hit-call score of the fitted dose curve at least 0.9, where 1 is the maximum)
# Nucleoli Translocation, AR (gene 367), sequence (P10275 whole entry, looked up): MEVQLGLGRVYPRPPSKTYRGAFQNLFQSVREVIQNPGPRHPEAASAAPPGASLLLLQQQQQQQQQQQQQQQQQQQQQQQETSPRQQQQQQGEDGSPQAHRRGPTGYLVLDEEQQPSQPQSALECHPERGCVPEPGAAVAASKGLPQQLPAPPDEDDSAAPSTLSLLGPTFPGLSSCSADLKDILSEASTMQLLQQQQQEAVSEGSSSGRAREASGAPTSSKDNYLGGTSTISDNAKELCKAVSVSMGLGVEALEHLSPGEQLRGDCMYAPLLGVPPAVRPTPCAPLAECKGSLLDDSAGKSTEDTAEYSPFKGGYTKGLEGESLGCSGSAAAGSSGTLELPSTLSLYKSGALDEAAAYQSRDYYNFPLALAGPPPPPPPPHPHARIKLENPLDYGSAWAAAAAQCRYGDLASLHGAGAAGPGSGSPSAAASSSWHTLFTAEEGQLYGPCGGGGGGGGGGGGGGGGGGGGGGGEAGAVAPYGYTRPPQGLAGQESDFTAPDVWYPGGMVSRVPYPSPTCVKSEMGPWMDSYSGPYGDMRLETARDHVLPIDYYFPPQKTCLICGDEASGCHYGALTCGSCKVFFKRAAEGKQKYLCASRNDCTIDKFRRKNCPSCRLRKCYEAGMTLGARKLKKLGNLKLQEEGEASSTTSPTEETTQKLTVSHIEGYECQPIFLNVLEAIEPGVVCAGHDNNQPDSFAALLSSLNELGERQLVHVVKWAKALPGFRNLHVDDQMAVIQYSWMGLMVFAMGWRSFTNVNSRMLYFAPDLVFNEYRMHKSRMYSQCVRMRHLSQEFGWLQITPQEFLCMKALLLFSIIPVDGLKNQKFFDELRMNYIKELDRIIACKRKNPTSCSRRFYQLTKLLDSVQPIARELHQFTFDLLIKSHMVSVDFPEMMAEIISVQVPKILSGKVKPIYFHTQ
# Method in brief: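 Antagonism is read as loss of nucleolar AR-RFP signal relative to DHT, imaged in U2OS cells also carrying GFP-TIF2. Compounds screened at 20 uM final, 0.2% DMSO; primary actives retested in triplicate.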
# [16] = molecular target: Nucleoli Translocation, AR (gene 367) (UniProt P10275); test: UPITT_HCI_U2OS_AR_TIF2_Nucleoli_Agonist: University of Pittsburgh U2OS Androgen Receptor-Transcriptional Intermediary Factor 2 (AR-TIF2) Agonism High Content Imaging Assay for Nucleoli Translocation (AID 2283998; active = hit-call score of the fitted dose curve at least 0.9, where 1 is the maximum)
# Method in brief: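 RFP-AR / GFP-TIF2 cells; cpds diluted in serum-free medium; single-point screen 20 uM final (0.2% DMSO), actives confirmed in triplicate; conc-response 0.195–50 uM final (0.5% DMSO). Readout: nucleolar red fluorescence, positive direction vs DMSO.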
# [17] = molecular target: Ratio of Nucleoli Translocation and Cytoplasm, AR (gene 367) (UniProt P10275); test: UPITT_HCI_U2OS_AR_TIF2_Nucleoli_Cytoplasm_Ratio_Agonist: University of Pittsburgh U2OS Androgen Receptor-Transcriptional Intermediary Factor 2 (AR-TIF2) Agonism High Content Imaging Assay for Ratio of Nucleoli Translocation and Cytoplasm (AID 2284000; active = hit-call score of the fitted dose curve at least 0.9, where 1 is the maximum;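 also: hits raise the red nucleolar to cytoplasm ratio above vehicle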)
# Ratio of Nucleoli Translocation and Cytoplasm, AR (gene 367), sequence (P10275 whole entry, looked up): as above
# Method in brief: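 Compounds tested at 20 uM final in primary screen (0.2% DMSO) and 0.195-50 uM final in dose-response (0.5% DMSO). Imaging of human U2OS cells bearing RFP-AR and GFP-TIF2; endpoint is nucleoli/cytoplasm red signal ratio, positive direction relative to DMSO.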
# [18] = molecular target: Ratio of Nucleoli Translocation and Cytoplasm, AR (gene 367) (UniProt P10275); test: UPITT_HCI_U2OS_AR_TIF2_Nucleoli_Cytoplasm_Ratio_Antagonist: University of Pittsburgh U2OS Androgen Receptor-Transcriptional Intermediary Factor 2 (AR-TIF2) Antagonism High Content Imaging Assay for Ratio of Nucleoli Translocation and Cytoplasm (AID 2283999; active = hit-call score of the fitted dose curve at least 0.9, where 1 is the maximum;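 also: antagonists lower the DHT-driven ratio of nucleolar to cytoplasmic red signal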)
# Method in brief: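 This antagonist-mode endpoint tracks AR-RFP localisation, the nucleolus-to-cytoplasm intensity ratio, in TIF2-GFP-coexpressing U2OS cells. DMSO stays at or below 0.5%; testing spans 20 uM single-dose and 0.195–50 uM series, with DHT setting the activity baseline.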
# [19] = molecular target: Retinoic acid receptor RXR-alpha (Homo sapiens) (UniProt P19793); test: TOX21_TR_RXR_BLA_Antagonist_Followup_ratio: Tox21 Thyroid Hormone Receptor beta Retinoid X Receptor alpha (RXRa) Antagonism Beta-lactamase (BLA) Follow-Up Assay, Ratio (AID 2283972; active = hit-call score of the fitted dose curve at least 0.9, where 1 is the maximum)
# Retinoic acid receptor RXR-alpha (Homo sapiens), sequence (P19793 whole entry, looked up, the tested form may be a part): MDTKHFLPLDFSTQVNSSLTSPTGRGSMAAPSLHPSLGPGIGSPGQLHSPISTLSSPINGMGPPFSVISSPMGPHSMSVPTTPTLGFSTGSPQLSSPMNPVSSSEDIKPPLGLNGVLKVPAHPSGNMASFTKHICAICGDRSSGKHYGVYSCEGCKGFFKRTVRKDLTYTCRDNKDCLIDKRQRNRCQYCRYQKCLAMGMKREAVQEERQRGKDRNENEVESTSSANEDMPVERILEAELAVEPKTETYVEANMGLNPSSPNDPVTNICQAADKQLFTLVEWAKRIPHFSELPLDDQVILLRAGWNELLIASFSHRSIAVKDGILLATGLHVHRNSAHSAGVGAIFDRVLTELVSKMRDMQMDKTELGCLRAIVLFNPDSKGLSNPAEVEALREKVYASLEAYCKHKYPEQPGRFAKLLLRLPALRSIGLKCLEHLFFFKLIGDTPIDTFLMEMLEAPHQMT
# Method in brief: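 Beta-lactamase reporter readout as cleaved/uncleaved substrate ratio (460:530 nm) after 2 h substrate loading at room temperature. GAL4-RXRa bla HEK293T cells were exposed 16 h at 37C to 11-point compound series; loss of signal scored against DMSO baseline.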
# [20] = TOX21_TR_RXR_BLA_Antagonist_Followup_viability: Viability Assessment in the Tox21 Thyroid Hormone Receptor beta Retinoid X Receptor alpha (RXRa) Antagonism Beta-lactamase (BLA) Follow-Up Assay (AID 2283979; active = hit-call score of the fitted dose curve at least 0.9, where 1 is the maximum)
# Method in brief: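 Follow-up compounds (11 concentrations, triplicate) were incubated 16 h at 37C/5% CO2 with HEK293T RXRa-bla cells seeded at 2,500/well in charcoal-stripped-serum medium. ATP content by CellTiter-Glo luminescence gave viability; curves fitted in both directions against DMSO.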
smiles,measurement,setting,value
CCC(CC)Nc1c([N+](=O)[O-])cc(C)c(C)c1[N+](=O)[O-],AC50,[1],29.8 µM (active)
CN(C)[C@@H]1C(=O)C(C(N)=O)=C(O)[C@@]2(O)C(=O)C3=C(O)c4c(O)cccc4[C@@](C)(O)[C@H]3[C@H](O)[C@@H]12,AC50,[2],29.8 µM (active) and 15.9 µM (active) and 27.1 µM (active)
same,outcome,[1],inactive
CCc1cccc(C)c1N(C(=O)CCl)C(C)COC (configuration not stated),AC50,[2],64.2 µM (active)
same,AC50,[1],39.7 µM (active)
CCNc1nc(Cl)nc(NC(C)(C)C#N)n1,outcome,[3],inactive
same,outcome,[4],inactive
same,outcome,[5],inactive
same,outcome,[6],inactive
same,outcome,[7],inactive
same,outcome,[8],inactive
same,outcome,[9],inactive
same,outcome,[10],inactive
same,outcome,[11],inactive
same,outcome,[12],inactive
same,outcome,[13],inactive
same,outcome,[14],inactive
O=c1ccc(=O)[nH][nH]1,outcome,[15],inactive
same,outcome,[16],inactive
same,outcome,[17],inactive
O=C(O)c1cc(Oc2ccc(C(F)(F)F)cc2Cl)ccc1[N+](=O)[O-],AC50,[1],32.9 µM (active)
C#CCC1=C(C)C(OC(=O)C2C(C=C(C)C)C2(C)C)CC1=O (configuration not stated),AC50,[1],33.7 µM (active)
O=[N+]([O-])c1cc(C(F)(F)F)c(Cl)c([N+](=O)[O-])c1Nc1ncc(C(F)(F)F)cc1Cl,AC50,[2],19.4 µM (active)
same,outcome,[1],inactive
CCC(=O)Nc1ccc(Cl)c(Cl)c1,AC50,[15],14.3 µM (active)
same,outcome,[18],inactive
same,outcome,[17],inactive
same,AC50,[1],27.3 µM (active)
CCOP(=S)(Oc1cnc(C(C)(C)C)nc1)OC(C)C (configuration not stated),AC50,[1],50 µM (active)
COP(=O)(OC)SCn1c(=O)oc2cc(Cl)cnc21,outcome,[15],inactive
same,outcome,[16],inactive
same,outcome,[18],inactive
same,outcome,[17],inactive
CON=C(C(=O)OC)c1ccccc1CON=C(C)c1cccc(C(F)(F)F)c1,outcome,[19],inactive
same,outcome,[3],inactive
same,outcome,[4],inactive
same,outcome,[5],inactive
same,outcome,[6],inactive
same,outcome,[7],inactive
same,outcome,[20],inactive
same,outcome,[8],inactive
same,outcome,[9],inactive
same,outcome,[10],inactive
same,outcome,[11],inactive
same,outcome,[12],inactive
same,outcome,[13],inactive
same,outcome,[14],inactive
same,AC50,[1],7.03 µM (active)
N#CSCSC#N,AC50,[15],16.5 µM (active)
same,outcome,[16],inactive
same,AC50,[18],12.7 µM (active)
same,AC50,[1],50 µM (active)
CCCCOC(=O)c1ccccc1C(=O)O,outcome,[15],inactive
same,outcome,[16],inactive
same,outcome,[18],inactive
same,outcome,[17],inactive
CC(C1CC1)C(O)(Cn1cncn1)c1ccc(Cl)cc1 (configuration not stated),outcome,[3],inactive
same,outcome,[4],inactive
same,outcome,[5],inactive
same,outcome,[6],inactive
same,outcome,[7],inactive
same,outcome,[8],inactive
same,outcome,[9],inactive
same,outcome,[10],inactive
same,outcome,[11],inactive
same,outcome,[12],inactive
same,outcome,[13],inactive
same,outcome,[14],inactive
same,AC50,[1],50 µM (active)
CCOP(=S)(OCC)SCCSCC,outcome,[1],inactive
Nc1c(Cl)cc([N+](=O)[O-])cc1Cl,AC50,[15],41.7 µM (active)
same,outcome,[16],inactive
same,outcome,[18],inactive
same,outcome,[17],inactive
CSC1=N[C@@](C)(c2ccccc2)C(=O)N1Nc1ccccc1,outcome,[19],inactive
same,outcome,[20],inactive
same,AC50,[1],41 µM (active)
